# Compounds with a hit are over-represented: about 21% of the library has one in this group of screens.
# CYP2C19 inh – blockers of cytochrome P450 2C19 activity – biochemical, luminescence, ADME assay, primary screen; P33261; CYP2C19 Supersomes, luciferin-H EGE luminescence, 30 min; inhibition, % at 5 µM; 21% of 96,000 active;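 active = CYP2C19 inhibition above a set limit at 5 µM in the primary screen, cut at about 50% in these data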;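 also: plate controls were negative control wells for no effect and 2.5 mM tranylcypromine positive control for full effect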
# CYP2C19 act – human CYP2C19 activators, primary screen, biochemical, luminescence. Cytochrome P450 2C19 (Homo sapiens), P33261. recombinant CYP2C19, luciferin-H EGE luminescence; hits give high values; 0 = fully inhibited enzyme, 1 = untreated enzyme. activation factor at 5 µM. 96,000 tested, under 10 active;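 active = activation factor of at least 2 at 5 µM in the primary screen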;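 also: 0 = wells with 2.5 mM tranylcypromine and 1 = vehicle-only wells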
# MRP-1 activ – H69AR viability gain despite doxorubicin, primary screen, MRP-1 activator project, H69AR cells, CellTiter-Glo; AID 799, 2007; viability increase, % at 10 µM; 0.61% of 140,000 active; viability rescue;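 active = viability gain under doxorubicin at or above a set limit, the compound median plus 3 SD, cut at about 4.7% in these data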;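 also: MRP-1 overexpressing cells given doxorubicin 25 µM after compound pretreatment; 18-22 h compound pretreatment then 72 h with doxorubicin before readout; 0% = doxorubicin-only wells and 100% = vehicle-treated cells without doxorubicin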
# CYP2C9 inh – blockers of cytochrome P450 2C9 activity – biochemical, luminescence, ADME assay, primary screen; P11712; CYP2C9 Supersomes, luciferin-H conversion; inhibition, % at 5 µM; 20% of 96,000 active; AID 777, 2007;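 active = blocking of liver enzyme CYP2C9 beyond about 50% at 5 µM, limit read from the data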
# Target sequence (P11712 whole entry, looked up): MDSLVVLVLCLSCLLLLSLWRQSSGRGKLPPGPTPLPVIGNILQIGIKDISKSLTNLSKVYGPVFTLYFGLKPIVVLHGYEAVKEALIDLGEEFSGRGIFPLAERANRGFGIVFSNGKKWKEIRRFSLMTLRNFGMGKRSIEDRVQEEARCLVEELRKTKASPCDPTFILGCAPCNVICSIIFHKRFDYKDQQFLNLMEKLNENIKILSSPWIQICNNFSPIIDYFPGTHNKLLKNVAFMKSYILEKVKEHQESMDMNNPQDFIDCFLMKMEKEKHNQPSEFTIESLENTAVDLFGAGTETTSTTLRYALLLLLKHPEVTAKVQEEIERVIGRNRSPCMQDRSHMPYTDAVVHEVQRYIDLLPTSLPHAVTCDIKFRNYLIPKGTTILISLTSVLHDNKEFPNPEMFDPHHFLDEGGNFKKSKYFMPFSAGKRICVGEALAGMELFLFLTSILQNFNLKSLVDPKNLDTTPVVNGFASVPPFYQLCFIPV
# MRP reversal – reversal of MRP1-mediated doxorubicin resistance, primary screen, H69AR cells, doxorubicin co-treatment | H69AR cells + 2 uM doxorubicin, CellTiter-Glo, 72 h | differential viability (reversal), % at 10 µM | 0.04% of 85,000 active | AID 602, 2007;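 active = viability drop by adding the cancer drug above about 55%, with treated viability meeting a 40% cutoff, limit read from the data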;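 also: viability without doxorubicin minus viability with 2 µM doxorubicin for each compound; larger differential means the compound sensitizes cells more to doxorubicin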
# CYP2C9 act – human CYP2C9 activators, primary screen, biochemical, luminescence; activation factor at 5 µM; recombinant CYP2C9, luciferin-H conversion; hits give high values; factor 1 = untreated enzyme, 0 = blocked; Cytochrome P450 2C9 (Homo sapiens), P11712; 1.4% of 96,000 active;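 active = activation factor of 2 or more for CYP2C9 at a 5 µM dose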;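 also: 0 = sulfaphenazole-blocked wells and 1 = vehicle-only wells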
# Starred values were filed as active, the others as inactive; . = no result given.
SMILES,CYP2C19 inh,CYP2C19 act,MRP-1 activ,CYP2C9 inh,MRP reversal,CYP2C9 act
CCN(CC)S(=O)(=O)c1ccc(-c2nnc(SCC(C)=O)o2)cc1,11,0.9,-1,42,0,0.6
CCOC(=O)C1C(=O)NC(c2ccccc2)=NC1c1ccccc1 (centres undefined),31,0.7,-2,25,.,0.7
O=C(CN1C(=O)C2C3C=CC(C4CC34)C2C1=O)OCC(=O)c1ccccc1 (centres undefined),.,.,0,.,.,.
Cc1ccccc1Nc1nc(N)nc(CSc2nc3ccccc3s2)n1,.,.,0,.,.,.
COC(=O)COc1ccc(S(=O)(=O)NC2CCCCCC2)cc1,94*,0.1,-3,88*,22,0.1
CCOC(=O)c1cc2c(nc1N)CC(C)(CC)OC2 (centres undefined),92*,0.1,0,32,2,0.7
CCOC(=O)C1=C(C(F)(F)F)Nc2ncnn2C1c1cc(OC)ccc1OC (centres undefined),.,.,-3,.,.,.
Cc1ccc(-c2ccc(SCC(=O)Nc3ccc4c(c3)OCCO4)nn2)cc1,.,.,-2,.,.,.
CC(=O)Nc1cccc(C(=O)/C=C/c2ccco2)c1,47,0.5,-7,-126,.,2.3*
COc1ccccc1NC(=O)NC1(C(=O)N2CCC(O)CC2)CCCCC1,-6,1.1,0,2,-9,1
COc1cc(C(=O)n2nc(C)cc2C)ccc1O,16,0.8,-1,-19,2,1.2
O=C(COC(=O)c1ccc(Br)o1)NCc1cccs1,67*,0.3,-1,20,.,0.8
COc1cccc(SCc2noc(C(=O)NCC3CCCO3)c2C(=O)O)c1 (centres undefined),.,.,-1,.,.,.
Cc1ccc(-c2nc(-c3cccnc3)no2)c(C)c1,52*,0.5,-2,14,-17,0.9
O=C(CN(c1ccc(F)cc1)S(=O)(=O)c1ccc2c(c1)OCCO2)NCc1ccccn1,95*,0,-1,64*,1,0.4
CC(=O)NCc1cc(-c2nn(C)c(=O)c3ccccc23)ccc1C,-5,1,-4,27,-8,0.7
COc1ccc(CCNC2=C(Cl)C(=O)N(CCc3ccccc3)C2=O)cc1OC,60*,0.4,2,58*,1,0.4
COc1ccccc1N1CCN(CCC(=O)Nc2ccc3c(c2)OCO3)CC1,54*,0.5,-1,65*,9,0.4
Cc1ccc(-c2csc(C3C(N)=NC(S)=C(C#N)C34CCCCC4)n2)cc1 (centres undefined),50,0.5,-3,89*,.,0.1
CC(C)C(CCN1C(=O)CCC1=O)C1CCOC(C)(C)C1 (centres undefined),1,1,-1,9,5,0.9
CC(C)(C)NS(=O)(=O)c1ccc(CCC(=O)O)cc1,23,0.8,0,-6,14,1.1
CCOc1ccc(NC(=S)NCCCn2ccnc2)cc1,.,.,-1,.,.,.
c1cc2c(cc1Nc1nc(-c3ccc4c(c3)OCO4)cs1)OCCO2,73*,0.3,1,87*,0,0.1
CCn1c(=O)cc(SCC(=O)NCc2ccc(C)cc2)c2ccccc21,47,0.5,1,-68,20,1.7
CCNS(=O)(=O)c1ccc(NC(=O)c2ccc(Cn3cc(Br)cn3)o2)cc1,.,.,-1,.,.,.
SMILES,CYP2C19 inh,CYP2C19 act,MRP-1 activ,CYP2C9 inh,MRP reversal,CYP2C9 act
O=C(CN1CCN(c2ccc(O)cc2)CC1)NC(=O)NCc1ccco1,.,.,0,.,.,.
Cc1ccccc1Cn1c(=O)c2c(nc3n2CCN3Cc2ccco2)n(C)c1=O,.,.,.,.,-10,.
COc1ccc(-c2coc3cc(OC)cc(O)c3c2=O)cc1,4,1,4,-10,-8,1.1
CC(=O)NS(=O)(=O)c1cccnc1Nc1ccc(Cl)cc1,5,1,0,85*,.,0.2
CC(=O)N1c2ccccc2NC(=O)C1(C)C,1,1,-1,-7,4,1.1
COC(=O)C1=C(C)NC(C)=C(C(=O)OC)C1c1cn(-c2ccccc2)nc1-c1ccco1,43,0.6,-3,83*,.,0.2
O=C(COc1ccccc1)Nc1ccccc1N1CCCCC1,66*,0.3,-1,78*,2,0.2
Cc1nc2sc3c(c2c2nc(-c4ccco4)nn12)CC(C)(C)OC3,.,.,.,.,-3,.
O=C(COc1cccc(F)c1)N[C@@H](Cc1ccccc1)c1nc2ccccc2[nH]1,.,.,-1,.,.,.
Cc1cccc(N2CCN(C(=O)c3ccncc3)CC2C)c1 (centres undefined),100*,0,-4,49,-33,0.5
Cc1nc2ccccc2c(=O)n1/N=C/c1c(O)ccc2oc3c(c12)CCCC3,13,0.9,5.9*,77*,-14,0.2
Cc1cc(C)cc(-n2c(C)cc(/C=N/NC(=O)c3cccc([N+](=O)[O-])c3C)c2C)c1,22,0.8,-2,53*,.,0.5
CC(=O)c1ccc(N2CCN(C(=O)c3ccc(NC(=O)C4CCCO4)cc3)CC2)cc1 (centres undefined),19,0.8,0,16,1,0.8
CCOC(=O)c1oc2ccccc2c1NC(=O)c1ccc(Cl)s1,-7,1.1,0,2,-1,1
CCOC(=O)c1cccc(NC(=O)C2CCN(S(=O)(=O)c3cccs3)CC2)c1,88*,0.1,-1,84*,-34,0.2
COC(=O)c1cc(CNC(=O)c2cccc(Cl)c2Cl)ccc1OC,.,.,-2,.,.,.
O=C(Nc1ccc(S(=O)(=O)NCc2ccccc2)cc1)c1ccc(Br)o1,.,.,-2,.,3,.
CCCCCn1c(N2CCOCC2)nc2c1c(=O)n(CC(N)=O)c(=O)n2C,-11,1.1,0,-8,20,1.1
CCOc1ccccc1N1C(=O)CC(N(O)c2ccccc2)C1=O (centres undefined),93*,0.1,0,-8,-8,1.1
COCCn1nnnc1C(c1cc2cc(C)cc(C)c2[nH]c1=O)N1CCN(c2ccccc2F)CC1 (centres undefined),35,0.7,-2,78*,6,0.2
c1cnc(N2CCN(Cc3c[nH]c4ccccc34)CC2)nc1,46,0.5,-2,35,-13,0.7
CCOc1ccc(OCc2ccc(C(=O)NCc3ccncc3)o2)cc1,92*,0.1,-1,80*,10,0.2
Cc1ccccc1OCCCCCn1ccnc1,100*,0,0,100*,13,0
Cc1cc(C)nc(N(C#N)CC(=O)c2ccccc2)n1,14,0.9,-1,-115,-3,2.2*
COc1cc([C@H]2c3[nH]c4ccccc4c3C[C@H]3C(=O)N4[C@@H](c5cc(OC)c(OC)c(OC)c5)c5[nH]c6ccccc6c5C[C@H]4C(=O)N23)cc(OC)c1OC,.,.,-4,.,.,.
